# Assay outcomes (PubChem BioAssay)
# PME-1 primary – PME-1 (human) inhibition; recombinant PME-1, FP-Rh probe fluorescence polarization; inhibition, % at 5.9 µM; AID 2130; actives 0.53% (n = 320,000); Q9Y570;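 active means inhibition above the campaign mean of all compounds plus 3 SD, cut at about 26% in these data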;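 further: competitive labeling of PME-1 active site by serine hydrolase directed probe; 0% = PME-1 with DMSO and 100% = wells lacking PME-1 enzyme; inhibitors block probe labeling so polarization falls and inhibition rises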
# LYPLA2 inh – counter-screen for PME1 inhibitors: inhibitors of human LYPLA2 | O95372 | recombinant LYPLA2, FP-Rh probe fluorescence polarization | inhibition, % at 5.9 µM | actives 0.38% (n = 320,000) | AID 2177;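 active means inhibition above the screen-wide mean plus 3 SD, limit set per campaign, cut at about 26% in these data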;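 further: 0% = LYPLA2 with DMSO and 100% = wells lacking LYPLA2 enzyme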
# GSTO1 counter – blocks human GSTO1 in RBBP9 counter-screen. recombinant GSTO1, activity-based probe fluorescence polarization. inhibition, % at 5.96 µM. AID 1974. actives 1.1% (n = 300,000);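 active means inhibition above the campaign mean inhibition plus 3 SD, cut at about 35% in these data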;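 further: 0% = GSTO1-1 with DMSO and 100% = wells lacking GSTO1-1 enzyme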
# LYPLA1 counter – blocks human lysophospholipase 1, a PME1 counter-screen. recombinant LYPLA1, FP-Rh probe fluorescence polarization. AID 2174. inhibition, % at 5.9 µM. actives 0.16% (n = 320,000);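 active means inhibition above the mean of all tested compounds plus 3 SD, set per campaign, cut at about 14% in these data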;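 further: inhibitors block serine hydrolase probe labeling of LYPLA1 so polarization falls; 0% = enzyme with DMSO and 100% = wells lacking LYPLA1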
# Fam108B inh – blocks mouse Fam108B hydrolase in RBBP9 counter-screen; recombinant Fam108B, FP-Rh probe fluorescence polarization; inhibition, % at 9.51 µM; actives 0.33% (n = 300,000);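 active means inhibition above the screen mean inhibition plus 3 SD, computed separately per campaign, cut at about 18% in these data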;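 further: inhibitors lower polarization as less probe binds the enzyme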
# PAD4 inh – blocks human protein arginine deiminase 4 | recombinant PAD4, RCA probe fluorescence polarization | inhibition, % at 6.36 µM | actives 0.41% (n = 330,000);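 active means percent inhibition above a cutoff equal to the mean of all tested compounds plus 3 SD, cut at about 15% in these data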;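 further: 0% = PAD4 with RCA probe and DMSO and 100% = probe without PAD4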
# * marks the source's active call; other numbers are inactive results; . = no result given. Only some compounds are listed: those with a hit (about 1.8% of all), similar ones and a draw of the others.
SMILES,PME-1 primary,LYPLA2 inh,GSTO1 counter,LYPLA1 counter,Fam108B inh,PAD4 inh
COc1ccccc1NC(=O)COn1nnc2ccc(S(=O)(=O)N3CCOCC3)cc21,-6.8,5.2,35.7*,4.2,3.3,-1.9
Cc1ccc(S(=O)(=O)c2ccccc2)cc1S,-6.5,-8.1,-24.7,-2.6,-3.0,35.9*
CCOc1ccc(NS(=O)(=O)c2ccc3[nH]cc(C(=O)NCC4CCCO4)c(=O)c3c2)cc1 (stereo unspecified),-1.9,-7.8,18.9,-7.2,-4.3,1.6
O=C(CSc1ccc(Cl)cc1)c1ccco1,2.3,7.5,36.5*,-1.8,10.5,0.4
CCc1ccc(-n2nc3cc(C)c(N)cc3n2)cc1,3.1,1.4,35.8*,-1.6,2.5,-2.8
Cc1ccccc1NC(=O)C1CCCN1S(=O)(=O)c1ccccc1C(F)(F)F (stereo unspecified),2.6,1.1,.,0.2,.,4.3
O=C(O)/C=C/C(=O)Nc1ccc2c(c1)C(=O)c1ccccc1C2=O,10.8,5.5,37.4*,4.6,10.1,-3.7
COc1cc(OC)cc(-c2c(-c3cccs3)c3cc(-c4ccc(C(N)=O)cc4)ccc3n2C)c1,.,.,.,.,.,-0.3
Cc1ccc(N=Cc2nc(/C=C/c3cccc([N+](=O)[O-])c3)oc2O)cc1,27.3*,2.9,8.1,-5.0,-0.7,0.0
COC(=O)[C@]1(C)N[C@H](CN(C)C(C)=O)[C@@H]2C(=O)N(Cc3ccccc3)C(=O)[C@@H]21,.,.,.,.,.,3.6
C[C@H]1CN([C@@H](C)CO)C(=O)c2cc(NC(=O)C3CCCCC3)ccc2O[C@H]1CN(C)C(=O)Nc1ccc2c(c1)OCO2,.,.,.,.,.,4.0
Cc1c(C(=O)O)cccc1-c1ccc(/C=C2\SC(=O)NC2=O)o1,-6.5,-2.7,35.3*,-2.8,-2.5,-4.3
O=C(c1ccc(Cn2c(=S)[nH]c3ccc(N4CCOCC4)cc3c2=O)cc1)N1CCN(c2ccc(F)cc2)CC1,9.9,19.5,2.9,0.6,7.9,5.4
CN(C(=S)Nc1ccc(SC(F)F)cc1)c1ccc(O)cc1,5.7,14.5,65.7*,0.9,1.6,11.4
NNC(=O)c1oc2nc(-c3ccco3)cc(-c3ccco3)c2c1N,6.2,-1.0,52.1*,-5.2,12.6,3.8
Oc1ccc(C2C[C@H]3CC[C@@H]2C3)cc1O (stereo partly specified),9.6,-2.5,42.4*,-1.9,4.6,-6.1
O=C(Nc1ccc(S(=O)(=O)NC2=NCCCCC2)cc1)c1ccc(Cl)c([N+](=O)[O-])c1,.,.,.,.,.,-5.8
Cc1ccc(C)c(NC(=O)COC(=O)c2cc3ccccc3oc2=O)c1,27.4*,1.2,.,1.3,.,-1.4
CSCCC(NC(=O)c1ccccc1Cl)C(=O)Nc1cccc(S(=O)(=O)N2CCCC2)c1 (stereo unspecified),2.5,3.5,-3.3,-0.1,2.0,-1.4
CCOc1ccc(S(=O)(=O)N2CCCCC2)cc1NC(=O)c1c(CC)noc1C,-4.1,-0.6,4.7,2.2,-2.3,-7.5
O=C(NCCC1CCCCN1S(=O)(=O)c1ccccc1)C(=O)NCc1ccc(F)cc1 (stereo unspecified),-5.3,1.9,-3.2,2.2,3.2,0.8
O=C(O)/C(CC(=O)c1ccc(Cl)cc1)=N/Nc1ccc([N+](=O)[O-])cc1[N+](=O)[O-],26.5*,20.4,10.0,0.0,12.3,-4.8
CC(Oc1ccccc1F)c1nnc(SCC(=O)NCc2ccc3c(c2)OCO3)o1 (stereo unspecified),-4.5,2.4,.,-3.3,.,-4.3
Cc1cc(C)c(C)c(S(=O)(=O)N2CCN(C(=O)c3cc(S(=O)(=O)N4CCOCC4)ccc3F)CC2)c1C,.,.,.,.,.,-3.5
O=C1CCCCN1CCC(=O)N1CCCC(N2CCN(c3cccc(Cl)c3)CC2)C1 (stereo unspecified),-0.6,-0.4,4.3,0.2,-1.6,-1.5
SMILES,PME-1 primary,LYPLA2 inh,GSTO1 counter,LYPLA1 counter,Fam108B inh,PAD4 inh
COc1ccc(NC(=O)CCNS(=O)(=O)c2cc(Br)ccc2Br)cc1S(N)(=O)=O,-3.0,-0.6,5.7,-3.4,1.3,0.5
COC/C=C/C1=CC2=CC(=O)C(C)(OC(=O)c3cnc4ccccc4n3)C(=O)C2=CN1c1ccc(CO)cc1 (stereo unspecified),5.3,9.6,36.7*,0.9,11.3,6.7
Cc1cc(CN2CCC(n3nccc3NC(=O)c3ccccc3C)CC2)n[nH]1,1.9,-0.4,-2.7,0.9,-0.3,2.9
O=C(CN1CCN(S(=O)(=O)c2ccc(Br)cc2)CC1)N/N=C/c1cc([N+](=O)[O-])ccc1Cl,26.5*,-1.5,-2.3,-1.0,1.8,3.3
S=C(Nc1ccc(Cl)cc1)Nc1cccc2cnccc12,3.1,10.4,37.8*,-3.1,1.5,-1.6
Nc1c(O)cccc1C(=O)O,-0.2,9.8,75.9*,-0.3,1.1,13.2
